# Several values for one entry are separate records, joined by “and”; a condition that tells them apart may be missing. Equal entries are not always repeated. About 83,000 compounds went through this panel and 20% of them were active in at least one assay; those are over-represented in the sample as a whole.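 Single-concentration screen, 48 h exposure, 96-well plates. Endpoint: percent growth. Below 10 = active.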 Unmarked numbers belong to inactive results.
# Tested on: A549/ATCC NSCLC
# Assay: NCI-60 one-dose screen, 48 h (100 = growth as untreated, 0 = no growth, -100 = all killed)
# Conditions: 10 µM
# Description: Growth inhibition of the A549/ATCC human Non-Small Cell Lung tumor cell line is measured as a screen for anti-cancer activity. Cells are grown in 96 well plates and exposed to the test compound for 48 hours. Compounds are tested at a single concentration, which is 10^-5 M for most compounds. The reported endpoint is percent growth (GI% or GIPRCNT), where numbers from 0 - 100% represent growth inhibition, and numbers from -100% - 0 represent cell death. For example, a value of 40 represents 60% growth inhibition. A value of 0 means no net growth occurred over the course of the experiment. A value of -40 indicates 40% of cells at the beginning of the experiment died by the end of the experiment. A value of -100 means all cells are dead at the end of the experiment.
# NCI-60 Human Tumor Cell Lines Screen was performed using the standard one-dose NCI protocol, which is described in more detail at https://dtp.cancer.gov/discovery_development/nci-60/default.htm.
# Compounds with GIPRCNT values below 10 were considered active. Activity score was based on GIPRCNT using the following formula: […]
# Score is 0 for GIPRCNT values of 100 or above, 50 for GIPRCNT values of 0, and 100 for GIPRCNT values of -100.
row,SMILES,growth [%]
1,O=c1ccn2c(n1)OC1CC2OC1COC(c1ccccc1)(c1ccccc1)c1ccccc1 (stereo not given),93.5

# Same assay, conditions: 10 µM unless noted
row,SMILES,growth
1,CN(C)CC(CN(C)C)C(O)c1ccccc1 (stereo not given),91.5%
2,CCCCC/C(C)=N\NC(N)=S,78.4%
3,CNc1ccc(O)cc1,104% and 114%
4,Cc1cc(NC(=O)NC(=O)c2ccccc2N(C)C)ccc1Oc1ncc(Br)cn1,43.9% and 33.7%
5,COc1cc(Cl)ccc1C,84.5%
6,OCCS,95.1%
7,CCOc1ccc(/C=C\C(=O)O)cc1,104%
8,Cc1ccc2cccc([N+](=O)[O-])c2n1,103% and 104%
9,CCOC(=O)C(N)Cc1cc(I)c(O)c(I)c1 (stereo not given),107% and 101%
10,O=S(=O)(O)c1ccc2cc(O)ccc2c1,111%
11,N#CC1c2ccccc2C=CN1C(=O)c1ccccc1 (stereo not given),104% and 107%
12,CCN(CC)CCNC(=O)c1ccc(NCN2C(=O)NC(c3ccccc3)(c3ccccc3)C2=O)cc1,95.3% and 107%
13,OCc1ccccc1F,93.4%
14,CCCC(=O)OCC(COC(=O)CCC)OC(=O)CCC,94.9%
15,CC(=O)c1cc2ccccc2o1,104%
16,O=[N+]([O-])c1ccc(NC(c2ccccc2)c2ccc3cccnc3c2O)cc1 (stereo not given),13.8%
17,CC(C)(C(=O)c1cccnc1)c1cccnc1,86.5% and 108%
18,ON=C(C1CCCCC1)C1CCCCC1,95.9%
19,Cc1ccc(S(=O)(=O)n2ccnc2)cc1,89.1%

row,SMILES,growth
1,Nc1[nH][nH]c(=O)c1N=Nc1ccccc1,103% and 110%
2,CCCCCCCCCCCCCCCCC(=O)O,104%
3,Clc1ccc2sc(-c3ccccc3)nc2c1,71.4%
4,O=C(O)c1cc(=O)[nH]c(=O)[nH]1,98.3%
5,O=C1CCC(=O)N1CC1CC2CCC1C2 (stereo not given),111% and 99.1%
6,COc1ccc(S(=O)(=O)c2ccc(F)cc2)cc1,82.4%
7,COc1ccc(/C=N/Nc2nc3ccccc3s2)cc1,93.9%
8,Cc1c(O)nc(N)[nH]c1=O,99.9%
9,COc1cc([C@@H]2c3cc4c(cc3[C@H](O)[C@H]3COC(=O)[C@@H]23)OCO4)cc(OC)c1OC,12.3% and 21.2%
10,C/C(=C\c1ccccc1)C(O)C(=O)c1nc2ccc([N+](=O)[O-])cc2[nH]c1=O (stereo not given),85.7%
11,Cc1cc(-c2ccc(N=Nc3c(C)nn(-c4ccc(S(=O)(=O)O)cc4)c3O)c(C)c2)ccc1N=Nc1ccc(O)c(C(=O)O)c1,104%
12,O=C(c1ccccc1)C1(Br)CCCCC1,96.8%
13,Cc1cnc(N)s1,69%
14,CCC(=O)Oc1ccc(OCc2ccccc2)cc1,99.7% and 102%
15,CCN(CC)Cc1cc2[nH]c3c4ccc(Cl)cc4ncc3c2cc1OC,19.6% and 44.1%
16,N#CC(=S)Nc1ccc(Cl)c(Cl)c1,15.6%
17,COc1ccc2oc3c(ccc[n+]3C)c(=O)c2c1,84%
18,COc1ccc2nccc(Cl)c2c1,91.9%
19,Nc1ccc(Cl)c(S(=O)(=O)O)c1,106%

# Same assay, conditions: 100 µM
row,SMILES,growth [%]
1,O=c1ccn2c(n1)OC1CC2OC1COC(c1ccccc1)(c1ccccc1)c1ccccc1 (stereo not given),83
